Results on 30 compounds are retold here after ChEMBL document CHEMBL4513216, “Probing the Open Global Health Chemical Diversity Library for Multistage-Active Starting Points for Next-Generation Antimalarials” (ACS Infect Dis, 2020).

Screen size: about 65,000 compounds; about 2,100 (3.2%) showed an effect of 50% or more. The median lay at about -52%. The sample holds strong results, similar compounds and a random draw of the others, so the mix is not that of the screen.

This assay concerns Plasmodium falciparum. Put plainly: Screen against P. falciparum Asexual Blood Stage (ABS), at 5uM. It is filed as functional, Dd2. The settings on record: tested at 5 uM.
`CCCN1C(=O)CC2(CCCNC2)C1=O` (stereo not given): the INHIBITION was -90.5%.

Turning to `CN1CC2(CCNCC2)CC1C(=O)NCCCNc1cccnc1` (stereo not given), the INHIBITION is -62%.

For the compound `Cc1cc(CN2C[C@H]3CCC[C@@]3(COCC3CCOCC3)C2)no1`, the INHIBITION is given as -91.9%.

For `CCCN1CCC(NC(=O)c2ccc(F)cc2I)CC1`, the INHIBITION is on record as 71.1%.

Take `c1cc(CN2C[C@@H]3COC[C@]3(COCC3CC3)C2)ccn1`: the INHIBITION is reported as -11.9%.

With `OC[C@H]1CN2CCN(c3ccccn3)C[C@@H]2[C@@H]1c1ccccc1`, the INHIBITION came to -11.3%.

Take `OC(CNCc1ccccc1C(F)(F)F)c1ccccc1` (stereo not given): the INHIBITION is listed as 82.4%.

As for `Cc1nnc([C@@H]2C[C@H]3CN(C4CCC4)C[C@H]3O2)[nH]1`, the INHIBITION was -81.6%.

For the compound `CNC(=O)[C@H]1C[C@@H]2CN(Cc3c(C)noc3C)C[C@@H]2N1C(C)=O`, the INHIBITION is recorded as -19.9%.

As to `c1cnc(N2CCCC3(CCN(Cc4cccs4)C3)C2)nc1` (stereo not given), the INHIBITION was found to be 40.4%.

For `Cn1cc(CN2CC[C@H]3CO[C@H](CNc4ncccn4)[C@H]3C2)cn1`, the INHIBITION is -108%.

`c1ccc(CO[C@@H]2C[C@H]3CN(c4ncccn4)CCN3C2)nc1`: the INHIBITION is reported as -38.6%.

On to `CC(C)c1noc(CN(Cc2cccnc2)C2CN3CCC2CC3)n1` (stereo not given), for which the INHIBITION is -90.3%.

Take `CNC(=O)[C@@H]1C[C@H]2CN(Cc3c(C)noc3C)C[C@H]2N1C(C)C`: the INHIBITION is reported as -39.8%.

For `Cc1nc(C2(NCc3cccc(F)c3F)CCCCC2)no1`, the INHIBITION was determined as -42.2%.

In the case of `c1ccn2c(C3CCCN(c4ncnc5c4CCNC5)C3)nnc2c1` (stereo not given), the INHIBITION is given as 76.2%.

For `COc1cc(CNC(C)Cn2cccn2)cc(OC)c1` (stereo not given), the INHIBITION is recorded as -72.2%.

Take `Cn1ccnc1NC[C@@H]1CCC[C@@H]2CN(Cc3cccnc3)C[C@@H]21`: the INHIBITION stood at -26.3%.

Turning to `CN(Cc1ccsc1)c1nc(-c2ccccn2)nc2c1CCNCC2`, the INHIBITION was 79.7%.

In the case of `COc1ncnc(N)c1CNCCc1ccccc1`, the INHIBITION is -136%.

In the case of `c1cncc(CO[C@H]2CC[C@H]3[C@@H]2OCCN3C2CCOCC2)c1`, the INHIBITION was -57.8%.

`O=C1CC2(CCN(Cc3cccnc3)C2)CN1c1cccc(F)c1` (stereo not given): the INHIBITION stood at -34.7%.

As for `CC1CCN(CC(=O)NC2CCN(C(C)c3ccccc3)CC2)CC1` (stereo not given), the INHIBITION is given as 84.3%.

As to `CNC(=O)c1ccc2c(c1)C1(CCN(CC(C)C)CC1)C(=O)N2`, the INHIBITION was -15.5%.

Consider `N#Cc1cccc(N2CCOC3(CNCCOC3)C2)n1` (stereo not given), for which the INHIBITION was found to be 17%.

Take `c1ccc(COC[C@@]23CCC[C@@H]2CN(Cc2ccccn2)C3)nc1`: the INHIBITION is -56.9%.

As for `CC(C)OCCNC1(c2ccc(Cl)cc2)CCOCC1`, the INHIBITION was 37.7%.

Regarding `CCCNC(=O)c1cn(C(C)(C)C)c2ncccc12`, the INHIBITION was -149%.

For `CC(C)C1CCCN1C(=O)c1ccc(-n2ncc(C#N)c2N)cc1` (stereo not given), the INHIBITION is given as 71.4%.

In the case of `Cc1noc(C)c1CN1C[C@H]2CNC[C@H]2C1`, the INHIBITION was 9.33%.
